An excerpt weighted towards active compounds, which were near 0.41% of everything screened.
GLA inh pH 4.5: inhibitors of human alpha-galactosidase A at pH 4.5. P06280. purified enzyme, 4-MU-alpha-Gal fluorescence, pH 4.5. activity change, negative = inhibition, % at 105 µM. 230,000 tested, under 10 active
Target sequence (P06280 whole entry, looked up): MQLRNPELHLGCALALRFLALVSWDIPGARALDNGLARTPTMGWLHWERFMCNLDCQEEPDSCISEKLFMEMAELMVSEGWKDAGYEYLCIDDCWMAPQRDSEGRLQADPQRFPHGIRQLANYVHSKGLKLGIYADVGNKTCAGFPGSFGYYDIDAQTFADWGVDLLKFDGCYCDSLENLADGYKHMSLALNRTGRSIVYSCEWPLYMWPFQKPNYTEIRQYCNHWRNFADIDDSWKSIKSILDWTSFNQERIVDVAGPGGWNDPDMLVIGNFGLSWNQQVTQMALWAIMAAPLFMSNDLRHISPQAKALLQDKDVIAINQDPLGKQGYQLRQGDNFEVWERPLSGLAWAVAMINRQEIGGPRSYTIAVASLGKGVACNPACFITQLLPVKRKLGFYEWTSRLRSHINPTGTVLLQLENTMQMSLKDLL
GAA spleen mod: lysosomal alpha-glucosidase (human) modulation; human spleen homogenate, 4-MU-alpha-glucoside fluorescence; AID 2112; actives 0.006% (n = 240,000); P10253; Potency, µM (top dose mostly 79.9 µM), most hits filed as inhibitors
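Enzyme source: human spleen homogenate, 1 ug/well. Buffer 50 mM citric acid/K phosphate pH 5.0, 0.01% Tween-20. 4-MU-alpha-glucoside 1 mM; 37 C x 40 min; NaOH/glycine stop; fluorescence.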
GAA inhib: alpha-glucosidase (human) inhibition. actives 0.005% (n = 200,000). Potency, µM (top dose mostly 76.9 µM), usual class: inhibitors. purified human GAA, 4-MU-alpha-glucoside fluorescence. P10253. AID 1466
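Read-out is 4-methylumbelliferone fluorescence (Ex 365/Em 440 nm) after NaOH/glycine stop at pH 10. Enzyme 4 nM, substrate 400 uM, pH 5.0 citrate buffer, 20 min room temperature; AC50 from Hill-equation concentration-response.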
GAA glycogen mod: inhibitors or activators of human alpha-glucosidase glycogen cleavage. recombinant GAA, glycogen substrate, Amplex Red glucose oxidase fluorescence. AID 2100. Potency, µM (titrated, usually from 76.4 µM), hits mostly inhibitors. actives 0.38% (n = 300,000). P10253;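 note: the screen sought inhibitors and activators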
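Recombinant enzyme (4 nM final) with compounds titrated up to 77 uM and bovine liver glycogen (30 ug) in citrate pH 5.0, 0.01% Tween-20, 37 C 40 min. Released glucose detected by Amplex Red/glucose oxidase (Ex 573/Em 610); AC50 from Hill fits.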
N370S GC mod: inhibits or activates N370S mutant glucocerebrosidase. P04062. N370S GC spleen homogenate, 4MU-glucoside fluorescence. Potency, µM (titrated, usually from 59.4 µM), hits mostly inhibitors. actives 0.092% (n = 330,000)
GLA spleen mod: alpha-galactosidase A (human) modulation; actives 0.008% (n = 240,000); Potency, µM (top dose mostly 80 µM), usual class: inhibitors; human spleen homogenate, 4MU-alpha-Gal fluorescence, 40 min
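Fluorogenic readout (Ex 365/Em 440 nm) of 4-methylumbelliferone released from 1 mM 4-MU-alpha-galactoside by spleen homogenate, 40 min at 37C, pH 5.0. Data normalized to no-enzyme and enzyme controls; Hill-equation AC50 from compound titrations.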
Numbers stand for hits; n = inactive; u = inconclusive; x = not tested or not shown; [ ] = another dose, or the depositor's remark. Calls come from the whole dose curve; as a rule, active = well fitted curve in the direction sought with a large enough effect; inconclusive = small, poorly fitted or top-dose-only effect, or another doubt; inactive = no such curve, though single readings can be large; an effect the other way counts as inactive or inconclusive.

SMILES	GLA inh pH 4.5	GAA spleen mod	GAA inhib	GAA glycogen mod	N370S GC mod	GLA spleen mod
COc1ccc(N2CCN(Cc3nc(N)nc(Nc4ccccc4OC)n3)CC2)cc1	n	n	n	39.8µM	n	n
COc1cccc(/C=C2/C(=O)NN(c3ccc(C)c(C)c3)C2=O)c1	x	x	x	31.6µM	n	x
CCOC(=O)N1CCN(/[N+]([O-])=N/Oc2ccc([N+](=O)[O-])cc2[N+](=O)[O-])CC1C (stereo unspecified)	x	n	x	x	n	n
COC(=O)CC1c2ccccc2C(Cc2ccc(OC)cc2)C(C)N1C(=O)OC (stereo unspecified)	n	n[17.4 µM]	x	x	n[12.8 µM]	n[17.5 µM]
CCCCC(CC)COCC1CO1 (stereo unspecified)	x	n	x	x	n	n
CC(C)C(C(=O)O)N1C(=O)/C(=C/c2ccc(Br)cc2)SC1=S (stereo unspecified)	x	n	x	x	n	n
CN(C)c1ccc(C(=C2C=CC(=[N+](C)C)C=C2)c2ccc(N(C)C)cc2)cc1	n	n	x	x	3.2µM	n
CC1CC=CC2C1C(=O)N(Cc1ccccc1)C2c1ccc(F)c(Br)c1 (stereo unspecified)	x	n	x	x	n	n
CCN(C/C=C/C#CC(C)(C)C)Cc1cccc(OCc2cc(-c3ccsc3)cs2)c1	x	n	x	x	n	n
Cc1cccc(-c2nc(Nc3ccc(N4CCOCC4)cc3)c3ccccc3n2)c1	n	n	n	n	2.8µM	n
CC[C@H](C)[C@H](NC(=O)[C@H](CO)NC(=O)[C@H](CC(C)C)NC(=O)[C@H](CO)NC(=O)[C@@H]1CCCN1C(=O)[C@H](CC(N)=O)NC(=O)[C@@H](N)CC(=O)O)C(=O)N[C@@H](CC(=O)O)C(=O)N[C@@H](CC(C)C)C(=O)N[C@H](C(=O)N[C@@H](Cc1ccccc1)C(=O)N[C@@H](Cc1cnc[nH]1)C(=O)N[C@@H](CC(C)C)C(=O)N[C@@H](CC(C)C)C(=O)N[C@@H](CCCNC(=N)N)C(=O)N[C@H](C(=O)N[C@@H](CC(C)C)C(=O)N[C@@H](CC(C)C)C(=O)N[C@@H](CCC(=O)O)C(=O)N[C@@H](CC(C)C)C(=O)N[C@@H](C)C(=O)N[C@@H](CCCNC(=N)N)C(=O)N[C@H](C(=O)N[C@@H](CCC(N)=O)C(=O)N[C@@H](CO)C(=O)N[C@@H](CCC(N)=O)C(=O)N[C@@H](CCCNC(=N)N)C(=O)N[C@@H](CCC(=O)O)C(=O)N[C@@H](CCCNC(=N)N)C(=O)N[C@@H](C)C(=O)N[C@@H](CCC(=O)O)C(=O)N[C@@H](CCC(N)=O)C(=O)N[C@@H](CC(N)=O)C(=O)N[C@@H](CCCNC(=N)N)C(=O)N[C@H](C(=O)N[C@H](C(=O)N[C@@H](Cc1ccccc1)C(=O)N[C@@H](CC(=O)O)C(=O)N[C@@H](CO)C(=O)N[C@H](C(N)=O)C(C)C)[C@@H](C)CC)[C@@H](C)CC)[C@@H](C)O)[C@@H](C)O)[C@@H](C)O	x	n	x	x	n	n
CNC(=S)NNc1nc(N2CCOCC2)nc(N2CCOCC2)n1	n	n	n	7.9µM	n	n
CC(C)NC(=O)c1ccc(S(=O)(=O)N(C)C)cc1	n	n	n	n	n	n
Cc1ccc(O)c(NC(=O)c2cccc(NC(=O)c3ccco3)c2)c1	n	n	n	12.6µM	n	n
COc1ccc(CNc2nc(-c3ccccc3CN(C)C)nc3ccccc23)c(OC)c1	n	n	x	x	n	n
CCCCc1nc2c(c3c1C[C@H](C)OC3)CN(C(=O)COC)CC2	n	n[17.4 µM]	x	x	n[12.8 µM]	n[17.5 µM]
COc1ccc(C(=O)N/N=C/c2c(CO)cnc(C)c2O)cc1	n	n	n	n	n	n
Cc1ccc(C(=O)C(NC(=O)c2ccco2)Nc2sc3c(c2C(N)=O)CCCC3)cc1 (stereo unspecified)	n	n	n	24.9µM	n	n
c1ccc(-c2nc3cnccn3c2Nc2ccc3c(c2)OCCO3)cc1	n	n	n	u	n	n
Cc1c(O)ccc(/C=N/Nc2nc(-c3cccnc3)nc3ccccc23)c1O	n	n	n	35.5µM	u	n
Nc1cc(CN2C(=O)c3ccccc3C2=O)cc(Cl)c1O	n	n	n	7.9µM	n	n
C[C@@H]1O[C@@H](OC[C@H]2O[C@@H](Oc3c(-c4ccc(O)c(O)c4)oc4cc(O)cc(O)c4c3=O)[C@H](O)[C@@H](O)[C@@H]2O)[C@H](O)[C@H](O)[C@H]1O	n	n	n[15.4 µM]	3.16µM	n	n
O=C(N/N=C/C1CC=CCC1)c1ccccc1O (stereo unspecified)	n	n	n	31.6µM	n	n
Cc1ccccc1S(=O)(=O)NNC(=O)C(=O)NNc1ccccn1	n	n	n	3.5µM	n	n
COc1cc(-c2cc(=O)c3c(O)c(OC)c(OC)c(O)c3o2)ccc1O	n	n	x	22.4µM	n	n
COC(=O)C1(C(=O)OC)C[C@@H]2CON=C2[C@H]1c1ccccc1	n	n	x	x	n	n
CCCc1ccc2oc(C(=O)NCCN3CCCC(C(N)=O)C3)c(C)c2c1 (stereo unspecified)	x	x	x	n	n	x
CCc1ccc(O)c(N=Cc2ccccc2O)c1	n	n	n	11µM	n	n
CCC[C@@H]1NC(=O)[C@@H](NC(C)=O)CSSC[C@@H](C(N)=O)NC(=O)CNC(=O)[C@H](Cc2c[nH]c3ccccc23)NC(=O)[C@H](CCCN=C(N)N)NC(=O)[C@H](Cc2ccc3ccccc3c2)NC(=O)[C@H](Cc2cnc[nH]2)NC(=O)[C@H](CCCN=C(N)N)NC1=O	x	n	x	x	n	n
COc1cc(/C=N/Nc2nn3cnnc3c3ccccc23)ccc1O	n	n	n	18µM	n	n

From PubChem
